IP6K1 inhibitor: Primary qHTS assay for small molecule inhibitors of Inositol hexaphosphate kinase 1 (IP6K1). Inositol hexakisphosphate kinase 1 (Homo sapiens), Q92551. IP6K1 kinase, ADP-Glo luminescence, 2 h; hits give low values. activity change, % (series mostly up to about 58 µM). 140,000 compounds, 0.81% hits. AID 1645851, 2021; in the data active = activity change below about -25%; also: % is scaled to controls: 0 for no effect and ±100 for the full control effect
Target sequence (Q92551 whole entry, looked up): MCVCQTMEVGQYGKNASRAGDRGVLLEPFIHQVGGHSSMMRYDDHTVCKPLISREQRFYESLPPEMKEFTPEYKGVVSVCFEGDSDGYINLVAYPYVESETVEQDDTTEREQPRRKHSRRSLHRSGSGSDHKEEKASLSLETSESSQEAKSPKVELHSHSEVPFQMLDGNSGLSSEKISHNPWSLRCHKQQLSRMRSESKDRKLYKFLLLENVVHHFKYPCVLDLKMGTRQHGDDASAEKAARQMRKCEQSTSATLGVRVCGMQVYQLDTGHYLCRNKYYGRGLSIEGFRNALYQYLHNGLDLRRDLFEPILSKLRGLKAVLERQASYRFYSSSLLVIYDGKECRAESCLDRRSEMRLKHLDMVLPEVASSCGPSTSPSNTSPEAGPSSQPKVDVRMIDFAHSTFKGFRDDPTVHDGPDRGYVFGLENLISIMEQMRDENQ
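ADP-Glo luminescence measures ADP made by human IP6K1 during a 2 h RT reaction with ATP/IP6 (mix at 1.3 mM/130 uM); top library doses 57.5 and 19.1 uM final.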
HEK293 viab: GF-AFC viability counterscreen for inhibitors of alpha-synuclein gene (SNCA) expression; HEK-293-SNCA-luc viability, GF-AFC fluorescence, 24 h; 150,000 compounds, 0.12% hits; AID 1671193, 2021; Potency, µM (series often up to 57.1 µM), for inactives: top-dose activity change, negative = cytotoxicity, most hits filed as cytotoxic;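 also: potency is read from the fitted curve at half-maximal effect; 0% = DMSO-treated cells and -100% = medium-only wells without cells; nearly all actives have a fitted effect of over 30% in size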
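HEK-293-SNCA-luc cells (1500/well) plated 24 h, then exposed 24 h to a dilution series; GF-AFC added 30 min at 37C, fluorescence 405/540 nm; normalised to medium-only and DMSO wells, Hill fit.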
SNCA expr inhib: Primary qHTS assay for inhibitors of alpha-synuclein gene (SNCA) expression; HEK-293 SNCA-luciferase knock-in, luminescence, 24 h; AID 1671194, 2021; 140,000 compounds, 0.17% hits; Potency, µM (titrated, usually from 57.2 µM), for the others: top-dose activity change, negative = inhibition, actives largely listed as inhibitors;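 also: potency is read from the fitted curve at half-maximal effect; plate controls were DMSO cells for no effect and cell-free wells for full effect; nearly all actives have a fitted effect of over 45% in size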
KDM5B inhibitor: Primary screen for KDM5B Histone Demethylases FDH-coupled qHTS; AID 1347165, 2019; 220,000 compounds, 2.6% hits; Lysine-specific demethylase 5B (Homo sapiens), Q9UGL1; Potency, µM (doses to about 57.7 µM), hits mostly inhibitors; KDM5B demethylase, FDH-coupled NADH fluorescence (FDH is formaldehyde dehydrogenase); also: potency is read from the fitted curve at half-maximal effect; 0% is about no effect; nearly all actives have a fitted effect of over 70% in size
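Here, H3K4me3 peptide (12.5 µM in substrate mix) is demethylated by KDM5BΔAP, 200 nM final, after 10 min compound exposure. Formaldehyde product is coupled through FDH (0.25 U/mL in mix) to NADH fluorescence; 30-min ΔRFU feeds dose-response curves.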
Numbers without * were called inactive; [ ] = another dose, or the depositor's remark. Shown are actives, neighbours in structure and some others; about 2.9% of the full set was active somewhere. Unless noted, calls follow the shape of the dose curve; as a rule, active = well fitted curve in the direction sought with a large enough effect; inconclusive = small, poorly fitted or top-dose-only effect, or another doubt; inactive = no such curve, though single readings can be large; an effect the other way counts as inactive or inconclusive.

Screening CC(Nc1ccc(-c2nc(CCCc3ccccc3)no2)cn1)c1cnn(C)c1 (centres undefined) returned IP6K1 inhibitor 15, HEK293 viab -4%, SNCA expr inhib 142% and KDM5B inhibitor 28µM*.
For Cc1ccc(NC(=O)C2CC(=O)N(c3n[nH]c4cccc(F)c34)C2)cc1C (centres undefined) the results were IP6K1 inhibitor -15, HEK293 viab 1%, SNCA expr inhib -15% and KDM5B inhibitor 18µM*.
Screening O=C(Cc1c[nH]c2ncc(-c3ccccc3)cc12)NCCCn1ccnc1 returned IP6K1 inhibitor 4, HEK293 viab 5%[87.6 µM], SNCA expr inhib -7%[87.6 µM] and KDM5B inhibitor 40µM*.
O=C(NCc1ccc(C(F)(F)F)cc1)C1CCCN(Cc2cccc(-c3cccs3)c2)C1 (centres undefined) was read as IP6K1 inhibitor -1, HEK293 viab inconclusive and SNCA expr inhib inconclusive.
`Cn1nc(C(=O)NC2CCCc3c2[nH]c2ccccc32)c2ccccc2c1=O` (centres undefined) gave IP6K1 inhibitor 0, HEK293 viab -4%, SNCA expr inhib -5% and KDM5B inhibitor 25µM*.
For COc1ccccc1Nc1ncc2c(n1)CN(C(=O)c1cc3ccccc3n1C)CCN2 the results were IP6K1 inhibitor -13, HEK293 viab -4%[87.6 µM], SNCA expr inhib -12%[87.6 µM] and KDM5B inhibitor 40µM*.
For COCCNC(=O)c1ccc2nnc(Cc3ccco3)n2c1 the results were IP6K1 inhibitor 1, HEK293 viab 4%[87.6 µM] and SNCA expr inhib 3%[87.6 µM].
For N#Cc1cccnc1N1CC[C@@H](N2CCC(O)CC2)[C@H](O)C1 the results were IP6K1 inhibitor -2, HEK293 viab 3%, SNCA expr inhib 21% and KDM5B inhibitor 25µM*.
`COc1ccc(F)cc1-c1ccc(CN2CCC(NC(=O)c3ccc(C(F)(F)F)cc3)C2)cc1` (centres undefined) gave IP6K1 inhibitor -5.
For O=C(c1cccc2[nH]ccc12)N1CCC(n2cc(-c3nc(-c4ccccc4)no3)nn2)CC1 the results were IP6K1 inhibitor 2, HEK293 viab -17%, SNCA expr inhib 8% and KDM5B inhibitor 28µM*.
For O=C(C1CCN(c2nccc(Nc3ccccc3Cl)n2)CC1)N1CCC(Cc2ccccc2)CC1 the results were IP6K1 inhibitor 3, HEK293 viab 0% and SNCA expr inhib -11%.
Screening COCCNC(=O)c1nc(-c2cccnc2)c2cnccn12 returned IP6K1 inhibitor 0, HEK293 viab 8%[87.6 µM], SNCA expr inhib 10%[87.6 µM] and KDM5B inhibitor inactive.
`COc1ccc(CCNC(=O)c2ccc3nc(C)cn3c2)cc1` gave IP6K1 inhibitor 20, HEK293 viab 5%, SNCA expr inhib 5% and KDM5B inhibitor 28µM*.
`O=C1NC2(CCCN(Cc3ccccc3C(F)(F)F)C2)COc2ccccc21` (centres undefined) gave IP6K1 inhibitor 27, HEK293 viab 11%, SNCA expr inhib 13% and KDM5B inhibitor 35µM*.
`Cc1nn2c(c1-c1ccnn1C(C)C)N(C(=O)C(C)C)CCC2` gave IP6K1 inhibitor 11, HEK293 viab 1%[87.6 µM], SNCA expr inhib 8%[87.6 µM] and KDM5B inhibitor inactive.
Cc1cn2nc(C(=O)Nc3ccc(C)c(F)c3)cc2c(N(C)Cc2ccccc2)n1 was read as IP6K1 inhibitor -4, HEK293 viab 5%, SNCA expr inhib 14% and KDM5B inhibitor inactive.
Screening Cc1cc2n(n1)CCC(=O)N2C(C)C(=O)NCc1ccc(F)cc1 (centres undefined) returned KDM5B inhibitor inactive.
`Cn1nc(C2CCCNC2)c2c(C(=O)NCC(F)(F)F)cc(C3CC3)nc21` (centres undefined) gave IP6K1 inhibitor 4, HEK293 viab 2%, SNCA expr inhib 15% and KDM5B inhibitor inconclusive.
O=C(NCc1ccco1)[C@@H]1Cc2nc[nH]c2CN1Cc1cccnc1 was read as IP6K1 inhibitor 2, HEK293 viab 7%[87.6 µM], SNCA expr inhib -6%[87.6 µM] and KDM5B inhibitor inconclusive.
Screening COc1cc(-c2cccs2)cc2c1OCCN(C(=O)c1ccncc1C)C2 returned IP6K1 inhibitor 4, HEK293 viab -7%, SNCA expr inhib -1% and KDM5B inhibitor inactive.
COc1ccc(-c2ccc3ncn(-c4ccc(F)cc4F)c(=O)c3n2)cc1OC was read as IP6K1 inhibitor -4, HEK293 viab -13%[87.6 µM], SNCA expr inhib -13%[87.6 µM] and KDM5B inhibitor 40µM*.
For CN(C)C[C@@H]1CN(c2ncccn2)C[C@H]1NC(=O)c1ccnn1C the results were IP6K1 inhibitor 7, HEK293 viab -4%, SNCA expr inhib inconclusive and KDM5B inhibitor 28µM*.
`C[S+](=O)([O-])c1ccc(-c2nc(C(=O)NCc3cccnc3)n3ccccc23)cc1` gave IP6K1 inhibitor -5, HEK293 viab 7%, SNCA expr inhib 20% and KDM5B inhibitor inactive.
For O=C1CCN(S(=O)(=O)c2cccs2)CCCC(CO)CCN1 (centres undefined) the results were IP6K1 inhibitor -3, HEK293 viab -2%, SNCA expr inhib -7% and KDM5B inhibitor inconclusive.
CCCCn1c(NCc2c[nH]c3ccccc23)nc2ccccc21 was read as KDM5B inhibitor inactive.
For COc1ccc(C(=O)NCc2nnc3ccc(-c4ccc(C)c(C)c4)nn23)c(OC)c1 the results were IP6K1 inhibitor -13, HEK293 viab -24%, SNCA expr inhib -17% and KDM5B inhibitor inconclusive.
For O=C(Cc1cccc(F)c1)NC1CCN(c2cc(-c3cccs3)[nH]n2)C1 (centres undefined) the results were IP6K1 inhibitor -3, HEK293 viab -4%, SNCA expr inhib 12% and KDM5B inhibitor inconclusive.
For COc1ccc(-c2cc3c(=O)n(CCNC(=O)c4ccc(N(C)C)cc4)ccn3n2)cc1 the results were IP6K1 inhibitor -9, HEK293 viab -5%, SNCA expr inhib 59% and KDM5B inhibitor 25µM*.
`CCOC(=O)CCCOc1cccn2c(=O)c(-c3cc(C)n(-c4ccccc4C)n3)c(C)nc12` gave IP6K1 inhibitor 20, HEK293 viab 4%, SNCA expr inhib 6% and KDM5B inhibitor 32µM*.
Screening COC(=O)[C@@H]1Cc2c([nH]c3ccccc23)[C@H]2C[C@@H](NCCNC(C)=O)C[C@@H](c3ccc(C)cc3)N21 returned IP6K1 inhibitor -11, HEK293 viab 2%, SNCA expr inhib -14% and KDM5B inhibitor 28µM*.
`Cc1ccc(C(=O)NCc2nnc3c(-c4nc(C)no4)cccn23)cc1` gave IP6K1 inhibitor 11, HEK293 viab -17%, SNCA expr inhib inconclusive and KDM5B inhibitor 28µM*.
For O=C(NCC1Cn2cccc2CN1Cc1ccccc1)c1n[nH]c2ccccc12 (centres undefined) the results were IP6K1 inhibitor -15, HEK293 viab -2%, SNCA expr inhib 103% and KDM5B inhibitor 14µM*.
Screening Cc1cc(CN2CCC3(CC2)CN(C2CCC2)CC3CO)n(C)n1 (centres undefined) returned IP6K1 inhibitor 5, HEK293 viab -4%, SNCA expr inhib -29% and KDM5B inhibitor 18µM*.
Screening Cc1ccc(S(=O)(=O)NCC(C)O)cc1C (centres undefined) returned KDM5B inhibitor inactive.

Screening results from PubChem BioAssay.
